How the values were obtained:
Experiment in all cases: log2 ratio of Biotin-Ahx-Ub-VS probe labelling (fragment/DMSO); higher = less target engagement (more negative = stronger competition), active = hit call of the paper (q ≤ 0.05, log2 ratio ≤ -1)
Details in all cases: compound concentration: 200 uM; treatment time: 3 h
USP9X = USP9X (UniProt Q93008)
In short: (§1)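 Labelled DUBs from HEK293T lysate were NeutrAvidin-enriched, digested with LysC and trypsin, and run by diaPASEF LC-MS/MS. Before that, each 495 µg sample in Tris/CHAPS/IGEPAL buffer with protease inhibitors was treated in triplicate with fragment at 200 µM or vehicle for 3 h, then with Biotin-Ahx-Ub-VS at 0.5 µM final for 1 h. Values are average log2 ratios of fragment over vehicle by unpaired t-test, based on global-median-normalised Spectronaut label-free quantities from proteins with ≥2 unique peptides.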

UniProt O00487 = molecular target: UniProt O00487
In short: as §1

UniProt O00507 = molecular target: UniProt O00507
In short: as §1

UniProt P51784 = molecular target: UniProt P51784
In short: as §1

UniProt Q5T2D3 = molecular target: T1, UniProt Q5T2D3
T1 sequence (whole entry): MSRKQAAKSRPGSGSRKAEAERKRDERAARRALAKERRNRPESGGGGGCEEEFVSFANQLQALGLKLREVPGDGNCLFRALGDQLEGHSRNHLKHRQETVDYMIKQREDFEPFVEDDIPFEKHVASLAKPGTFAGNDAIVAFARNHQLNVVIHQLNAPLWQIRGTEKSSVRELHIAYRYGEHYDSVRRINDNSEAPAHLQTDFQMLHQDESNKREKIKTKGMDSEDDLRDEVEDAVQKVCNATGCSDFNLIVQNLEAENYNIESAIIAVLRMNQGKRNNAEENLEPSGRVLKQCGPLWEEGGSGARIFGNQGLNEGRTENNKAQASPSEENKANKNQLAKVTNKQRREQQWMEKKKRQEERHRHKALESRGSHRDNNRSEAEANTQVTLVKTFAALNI
In short: as §1

UniProt Q8TE49 = molecular target: T2, UniProt Q8TE49
T2 sequence (whole entry): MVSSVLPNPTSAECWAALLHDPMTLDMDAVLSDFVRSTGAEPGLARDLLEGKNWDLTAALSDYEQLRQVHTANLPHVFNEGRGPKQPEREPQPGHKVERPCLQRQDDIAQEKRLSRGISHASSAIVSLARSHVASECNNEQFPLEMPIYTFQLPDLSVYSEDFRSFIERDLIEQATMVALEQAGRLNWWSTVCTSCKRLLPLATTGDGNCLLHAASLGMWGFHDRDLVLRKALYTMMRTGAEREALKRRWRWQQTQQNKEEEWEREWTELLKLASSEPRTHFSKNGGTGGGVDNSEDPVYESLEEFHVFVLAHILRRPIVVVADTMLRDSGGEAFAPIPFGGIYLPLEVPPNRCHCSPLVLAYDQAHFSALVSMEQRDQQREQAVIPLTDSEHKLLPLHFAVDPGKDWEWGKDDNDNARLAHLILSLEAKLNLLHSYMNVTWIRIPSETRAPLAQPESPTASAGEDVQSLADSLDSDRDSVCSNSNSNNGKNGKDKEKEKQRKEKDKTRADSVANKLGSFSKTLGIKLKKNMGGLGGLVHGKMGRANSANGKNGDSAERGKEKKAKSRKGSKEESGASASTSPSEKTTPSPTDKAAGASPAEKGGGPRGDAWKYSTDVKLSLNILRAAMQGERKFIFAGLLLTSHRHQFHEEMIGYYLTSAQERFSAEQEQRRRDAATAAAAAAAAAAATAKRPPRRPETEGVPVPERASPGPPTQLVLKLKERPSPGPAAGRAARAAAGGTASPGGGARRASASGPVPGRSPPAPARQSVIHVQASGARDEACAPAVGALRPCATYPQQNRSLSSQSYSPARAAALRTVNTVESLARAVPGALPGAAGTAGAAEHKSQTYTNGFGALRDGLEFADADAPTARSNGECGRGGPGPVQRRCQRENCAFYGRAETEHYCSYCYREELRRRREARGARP
In short: as §1

UniProt Q9P2H5 = molecular target: T3, UniProt Q9P2H5
T3 sequence (whole entry): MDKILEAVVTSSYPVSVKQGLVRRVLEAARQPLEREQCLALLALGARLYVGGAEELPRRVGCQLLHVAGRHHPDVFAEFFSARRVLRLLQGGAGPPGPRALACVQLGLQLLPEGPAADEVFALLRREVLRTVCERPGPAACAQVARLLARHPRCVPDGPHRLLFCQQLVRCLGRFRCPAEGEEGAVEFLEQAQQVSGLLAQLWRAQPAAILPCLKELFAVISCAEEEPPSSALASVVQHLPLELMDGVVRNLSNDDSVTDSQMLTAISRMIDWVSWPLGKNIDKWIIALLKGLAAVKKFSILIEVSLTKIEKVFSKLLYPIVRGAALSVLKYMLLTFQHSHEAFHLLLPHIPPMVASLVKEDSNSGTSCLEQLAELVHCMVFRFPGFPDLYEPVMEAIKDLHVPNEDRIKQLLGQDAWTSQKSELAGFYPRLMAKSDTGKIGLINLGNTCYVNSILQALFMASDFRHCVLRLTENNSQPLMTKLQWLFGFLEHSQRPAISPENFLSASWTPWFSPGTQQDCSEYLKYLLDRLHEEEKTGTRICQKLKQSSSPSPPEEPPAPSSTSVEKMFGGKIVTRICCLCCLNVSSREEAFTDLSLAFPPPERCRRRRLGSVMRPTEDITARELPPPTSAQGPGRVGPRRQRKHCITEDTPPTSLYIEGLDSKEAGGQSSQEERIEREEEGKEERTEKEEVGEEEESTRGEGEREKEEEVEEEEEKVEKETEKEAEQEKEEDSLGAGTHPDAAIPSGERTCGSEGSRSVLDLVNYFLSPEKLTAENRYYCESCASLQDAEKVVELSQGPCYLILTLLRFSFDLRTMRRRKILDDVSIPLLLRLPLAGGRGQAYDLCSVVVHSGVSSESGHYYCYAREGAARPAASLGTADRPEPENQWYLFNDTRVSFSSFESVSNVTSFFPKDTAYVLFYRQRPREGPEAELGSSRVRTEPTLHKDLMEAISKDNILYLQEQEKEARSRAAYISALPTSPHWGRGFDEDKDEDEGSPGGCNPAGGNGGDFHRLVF
In short: as §1

UniProt Q9UGI0 = molecular target: T4, UniProt Q9UGI0
T4 sequence (whole entry): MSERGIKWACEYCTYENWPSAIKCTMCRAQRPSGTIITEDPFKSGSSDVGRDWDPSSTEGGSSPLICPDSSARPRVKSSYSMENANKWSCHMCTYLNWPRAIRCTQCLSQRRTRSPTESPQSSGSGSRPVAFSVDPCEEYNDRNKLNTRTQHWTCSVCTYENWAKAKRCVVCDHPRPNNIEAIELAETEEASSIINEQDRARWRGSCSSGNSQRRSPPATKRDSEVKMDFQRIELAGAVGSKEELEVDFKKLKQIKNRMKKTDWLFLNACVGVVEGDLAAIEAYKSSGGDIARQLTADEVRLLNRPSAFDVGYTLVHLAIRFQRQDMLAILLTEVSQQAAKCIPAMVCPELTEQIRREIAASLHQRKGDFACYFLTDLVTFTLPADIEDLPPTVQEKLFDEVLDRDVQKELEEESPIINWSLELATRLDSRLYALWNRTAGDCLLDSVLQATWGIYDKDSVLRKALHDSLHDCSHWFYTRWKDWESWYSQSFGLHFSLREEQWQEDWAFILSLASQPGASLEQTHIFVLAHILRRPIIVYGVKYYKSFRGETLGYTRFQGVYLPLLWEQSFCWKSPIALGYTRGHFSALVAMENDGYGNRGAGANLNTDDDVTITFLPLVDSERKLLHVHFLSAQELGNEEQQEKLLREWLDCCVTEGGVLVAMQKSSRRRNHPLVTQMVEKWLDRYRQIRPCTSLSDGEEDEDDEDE
In short: as §1

YOD1 = molecular target: T5, YOD1 (UniProt Q5VVQ6)
T5 sequence (whole entry): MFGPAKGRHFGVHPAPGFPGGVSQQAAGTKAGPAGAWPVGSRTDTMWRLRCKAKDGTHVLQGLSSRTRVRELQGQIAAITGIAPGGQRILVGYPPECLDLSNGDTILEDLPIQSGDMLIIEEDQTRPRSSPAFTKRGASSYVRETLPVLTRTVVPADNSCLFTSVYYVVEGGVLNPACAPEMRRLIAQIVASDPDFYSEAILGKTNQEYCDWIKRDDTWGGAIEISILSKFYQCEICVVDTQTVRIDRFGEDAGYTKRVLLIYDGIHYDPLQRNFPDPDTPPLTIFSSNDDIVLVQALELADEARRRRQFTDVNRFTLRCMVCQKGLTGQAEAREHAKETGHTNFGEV
In short: as §1

Measured: log2 ratio of Biotin-Ahx-Ub-VS probe labelling

UniProt P51784, sequence (P51784 whole entry): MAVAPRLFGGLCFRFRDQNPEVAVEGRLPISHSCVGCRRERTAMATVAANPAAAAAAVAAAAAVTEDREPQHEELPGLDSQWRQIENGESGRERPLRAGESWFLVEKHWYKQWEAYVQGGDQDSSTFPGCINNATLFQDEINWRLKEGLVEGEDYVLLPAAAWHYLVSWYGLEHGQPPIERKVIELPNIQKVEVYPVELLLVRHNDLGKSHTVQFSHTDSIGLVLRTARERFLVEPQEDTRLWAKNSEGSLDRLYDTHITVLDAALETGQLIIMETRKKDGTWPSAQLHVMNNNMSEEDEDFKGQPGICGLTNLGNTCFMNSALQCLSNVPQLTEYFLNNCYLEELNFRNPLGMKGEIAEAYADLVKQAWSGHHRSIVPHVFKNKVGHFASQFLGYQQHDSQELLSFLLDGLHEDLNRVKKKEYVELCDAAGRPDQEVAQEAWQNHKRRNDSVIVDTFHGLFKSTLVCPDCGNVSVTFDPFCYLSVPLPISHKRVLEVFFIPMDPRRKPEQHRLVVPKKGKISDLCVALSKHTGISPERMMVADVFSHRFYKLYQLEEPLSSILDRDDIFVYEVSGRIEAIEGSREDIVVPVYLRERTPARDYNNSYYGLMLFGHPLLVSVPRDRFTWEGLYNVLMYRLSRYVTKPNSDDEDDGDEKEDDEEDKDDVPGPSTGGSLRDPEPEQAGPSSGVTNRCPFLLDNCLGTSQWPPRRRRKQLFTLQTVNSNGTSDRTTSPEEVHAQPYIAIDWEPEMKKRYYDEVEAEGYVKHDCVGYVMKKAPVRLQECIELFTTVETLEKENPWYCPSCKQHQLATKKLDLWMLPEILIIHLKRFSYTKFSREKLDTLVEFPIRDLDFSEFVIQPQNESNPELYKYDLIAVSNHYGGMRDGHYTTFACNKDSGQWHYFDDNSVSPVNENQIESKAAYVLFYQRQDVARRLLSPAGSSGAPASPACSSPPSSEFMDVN
UniProt O00487, sequence (O00487 whole entry): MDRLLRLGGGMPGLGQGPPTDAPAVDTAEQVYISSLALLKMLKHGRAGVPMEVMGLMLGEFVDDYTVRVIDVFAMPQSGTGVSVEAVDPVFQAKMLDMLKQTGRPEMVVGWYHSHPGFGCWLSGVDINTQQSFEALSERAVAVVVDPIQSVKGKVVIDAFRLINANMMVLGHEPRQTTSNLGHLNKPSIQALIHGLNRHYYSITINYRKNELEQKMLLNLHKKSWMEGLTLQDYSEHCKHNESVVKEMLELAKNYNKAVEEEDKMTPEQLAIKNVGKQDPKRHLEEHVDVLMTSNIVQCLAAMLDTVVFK
UniProt O00507, sequence (O00507 whole entry): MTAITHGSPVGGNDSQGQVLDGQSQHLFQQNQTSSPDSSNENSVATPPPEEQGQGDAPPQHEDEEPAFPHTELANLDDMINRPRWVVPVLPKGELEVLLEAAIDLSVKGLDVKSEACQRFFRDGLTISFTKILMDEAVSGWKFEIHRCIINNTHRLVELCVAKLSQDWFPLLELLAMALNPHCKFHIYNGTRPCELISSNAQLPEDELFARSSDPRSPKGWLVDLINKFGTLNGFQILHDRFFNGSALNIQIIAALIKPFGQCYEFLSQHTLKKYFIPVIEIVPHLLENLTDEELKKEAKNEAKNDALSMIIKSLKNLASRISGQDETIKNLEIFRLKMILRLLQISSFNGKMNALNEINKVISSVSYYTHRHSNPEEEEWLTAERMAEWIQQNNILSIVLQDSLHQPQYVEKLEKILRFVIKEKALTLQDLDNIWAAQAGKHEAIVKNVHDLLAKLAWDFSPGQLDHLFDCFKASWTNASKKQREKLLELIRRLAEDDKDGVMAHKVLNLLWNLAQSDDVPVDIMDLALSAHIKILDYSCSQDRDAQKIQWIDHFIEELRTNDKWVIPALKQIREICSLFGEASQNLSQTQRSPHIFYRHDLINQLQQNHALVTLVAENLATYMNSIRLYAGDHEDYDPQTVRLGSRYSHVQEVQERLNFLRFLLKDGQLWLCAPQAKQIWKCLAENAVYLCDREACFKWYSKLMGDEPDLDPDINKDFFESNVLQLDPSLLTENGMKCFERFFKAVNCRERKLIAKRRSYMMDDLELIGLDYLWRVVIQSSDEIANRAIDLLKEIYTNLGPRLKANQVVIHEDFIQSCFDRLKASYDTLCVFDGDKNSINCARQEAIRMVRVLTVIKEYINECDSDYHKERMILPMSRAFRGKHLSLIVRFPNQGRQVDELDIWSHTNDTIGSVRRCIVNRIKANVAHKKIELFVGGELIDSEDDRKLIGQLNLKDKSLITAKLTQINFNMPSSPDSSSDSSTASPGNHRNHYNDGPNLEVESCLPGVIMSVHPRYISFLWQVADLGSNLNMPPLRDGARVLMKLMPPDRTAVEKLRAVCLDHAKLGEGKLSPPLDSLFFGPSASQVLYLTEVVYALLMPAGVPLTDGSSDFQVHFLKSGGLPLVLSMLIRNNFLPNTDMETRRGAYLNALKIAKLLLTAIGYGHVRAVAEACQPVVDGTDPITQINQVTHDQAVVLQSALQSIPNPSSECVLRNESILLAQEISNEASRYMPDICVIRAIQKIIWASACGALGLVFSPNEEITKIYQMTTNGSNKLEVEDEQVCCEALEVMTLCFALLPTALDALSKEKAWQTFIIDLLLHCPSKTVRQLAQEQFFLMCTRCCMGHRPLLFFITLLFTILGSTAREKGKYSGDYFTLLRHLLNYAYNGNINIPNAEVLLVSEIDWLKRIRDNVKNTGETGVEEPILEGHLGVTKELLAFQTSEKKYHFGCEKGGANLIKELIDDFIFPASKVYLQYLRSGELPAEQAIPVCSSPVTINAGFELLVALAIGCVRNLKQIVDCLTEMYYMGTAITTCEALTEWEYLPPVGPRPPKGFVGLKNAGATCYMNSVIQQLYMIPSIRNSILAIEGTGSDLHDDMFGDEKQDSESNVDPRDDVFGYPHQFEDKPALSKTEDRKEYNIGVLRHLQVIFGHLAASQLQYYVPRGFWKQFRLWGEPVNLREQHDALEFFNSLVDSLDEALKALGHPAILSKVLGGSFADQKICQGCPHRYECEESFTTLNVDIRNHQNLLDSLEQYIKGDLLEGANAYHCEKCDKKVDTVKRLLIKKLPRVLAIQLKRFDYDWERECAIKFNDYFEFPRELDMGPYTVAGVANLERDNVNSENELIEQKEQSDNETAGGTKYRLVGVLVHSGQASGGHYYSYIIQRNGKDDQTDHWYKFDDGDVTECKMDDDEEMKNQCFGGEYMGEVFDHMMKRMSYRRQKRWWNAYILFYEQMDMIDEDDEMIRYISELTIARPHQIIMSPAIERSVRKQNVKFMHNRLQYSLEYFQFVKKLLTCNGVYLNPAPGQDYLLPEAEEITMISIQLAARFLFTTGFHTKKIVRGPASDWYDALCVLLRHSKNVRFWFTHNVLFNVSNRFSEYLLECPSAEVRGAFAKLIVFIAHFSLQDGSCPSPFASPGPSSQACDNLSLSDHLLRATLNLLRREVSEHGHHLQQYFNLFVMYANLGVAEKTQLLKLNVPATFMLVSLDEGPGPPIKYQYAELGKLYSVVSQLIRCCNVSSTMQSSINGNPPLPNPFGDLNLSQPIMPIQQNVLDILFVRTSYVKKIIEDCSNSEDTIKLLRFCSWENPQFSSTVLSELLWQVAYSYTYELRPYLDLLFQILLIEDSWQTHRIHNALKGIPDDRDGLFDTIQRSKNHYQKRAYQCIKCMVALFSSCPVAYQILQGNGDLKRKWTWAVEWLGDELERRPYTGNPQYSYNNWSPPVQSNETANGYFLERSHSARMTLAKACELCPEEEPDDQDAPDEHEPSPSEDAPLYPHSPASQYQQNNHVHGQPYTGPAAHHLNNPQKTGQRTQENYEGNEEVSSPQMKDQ

O=C(CCl)N1CCOCCC1c1ccccc1 (centres undefined)
inactive: USP9X -0.168 | UniProt O00487 -0.00106 | UniProt O00507 -0.114 | UniProt P51784 0.0584 | UniProt Q5T2D3 -0.173 | UniProt Q8TE49 -0.54 | UniProt Q9P2H5 -0.305 | UniProt Q9UGI0 -0.25 | YOD1 0.199

Source: the supplement of paper PMC11732987, “Enantioselective OTUD7B fragment discovery through chemoproteomics screening and high-throughput optimisation” (Communications Chemistry, 2025)
